# Laboratory results reported in PubChem BioAssay (NCATS).
# A number with no mark means an inactive call. The call rests on the fitted dose curve; in most records, active means well fitted curve in the direction sought with a large enough effect; inconclusive means small, poorly fitted or top-dose-only effect, or another doubt; inactive means no such curve, though single readings can be large; an effect the other way counts as inactive or inconclusive. Results filed as inconclusive are left out.
# Experiment: qHTS of Nrf2 Activators: LOPAC Validation (AID 624149); further: 0% is about no effect
# Conditions: Nrf2/ARE reporter cell assay; series mostly up to 46.1 µM; activation: at the top concentration
# Outline: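 AREc32_Fluc cells, 1000/well, OPTI-MEM + 5% FBS, o/n 37 deg C 5% CO2; compound pin-transfer, 24 hr 37 deg C; Steady-Glo 30 min RT, luminescence read.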
row,SMILES,activation [%]
1,CNc1ccc2oc(C[C@H]3O[C@@]4(CC[C@H]3C)O[C@H]([C@H](C)C(=O)c3ccc[nH]3)[C@H](C)C[C@H]4C)nc2c1C(=O)O,-3.57
2,NC(CCCCCP(=O)(O)O)C(=O)O (stereo not given),-1.28
3,N[C@@]1(C(=O)O)CC[C@@H](C(=O)O)C1,0.339
4,CC(N)Cc1c[nH]c2ccc(O)cc12 (stereo not given),-1.99
5,NC(=O)c1cc(N2CC2)c([N+](=O)[O-])cc1[N+](=O)[O-],0.235
6,Clc1cc(I)cc(Cl)c1NC1=NCCN1,0.916
7,C#CCN[C@H](C)Cc1ccccc1,-2.43
8,NC(C(=O)O)c1cc(=O)[nH]o1 (stereo not given),5.26
9,C[C@H](Cc1ccc2c(c1)OC(C(=O)O)(C(=O)O)O2)NC[C@H](O)c1cccc(Cl)c1,-1.12
10,Cc1o[nH]c(=O)c1CC(N)C(=O)O (stereo not given),-2.33
11,COc1ccc(OC)c(C(O)C(C)N)c1 (stereo not given),0.976
12,CC(C)NP(=O)(NC(C)C)OP(=O)(NC(C)C)NC(C)C,-2
13,CN1CCc2cccc(Cl)c2CC1,-2.02
14,C=CCN1C[C@@H](C)N([C@H](c2ccc(C(=O)N(CC)CC)cc2)c2cccc(OC)c2)C[C@@H]1C,-1.88
15,CCCN(CCC)CCc1c[nH]c2ccc(C(N)=O)cc12,1.7
16,CCCN(CCC)C1CCc2cccc(O)c2C1 (stereo not given),-1.62
17,CCCn1c(=O)c2[nH]c(C3CCCC3)nc2n(CCCOC(=O)c2ccc(S(=O)(=O)F)cc2)c1=O,-1.84

# Experiment: HTS Assay for Allosteric Antagonists of the Human D2 Dopamine Receptor: Hit Validation in HTRF (AID 624455); further: on the % scale 0 is the no-effect control and ±100 the full control effect
# Conditions: Cells stably expressing D1 dopamine receptor, inhibition mode; series mostly up to 46.1 µM; activity, negative = inhibition: at the top concentration
# Outline: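 HTRF read-out; cells stably expressing D1 receptor; hits scored for inhibition of D1-mediated response. Primary screen: calcium flux, force-coupled inducible Hek293 Trex D2 line, antagonism vs EC80 dopamine.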
row,SMILES,"activity, negative = inhibition [%]"
1,CNc1ccc2oc(C[C@H]3O[C@@]4(CC[C@H]3C)O[C@H]([C@H](C)C(=O)c3ccc[nH]3)[C@H](C)C[C@H]4C)nc2c1C(=O)O,-8.31
2,NC(CCCCCP(=O)(O)O)C(=O)O (stereo not given),-1.01
3,N[C@@]1(C(=O)O)CC[C@@H](C(=O)O)C1,1.84
4,CC(N)Cc1c[nH]c2ccc(O)cc12 (stereo not given),13.2
5,NC(=O)c1cc(N2CC2)c([N+](=O)[O-])cc1[N+](=O)[O-],7.84
6,C#CCN[C@H](C)Cc1ccccc1,-11.7
7,NC(C(=O)O)c1cc(=O)[nH]o1 (stereo not given),12.5
8,C[C@H](Cc1ccc2c(c1)OC(C(=O)O)(C(=O)O)O2)NC[C@H](O)c1cccc(Cl)c1,5.97
9,Cc1o[nH]c(=O)c1CC(N)C(=O)O (stereo not given),-6.13
10,CC(C)NP(=O)(NC(C)C)OP(=O)(NC(C)C)NC(C)C,3.3
11,C=CCN1C[C@@H](C)N([C@H](c2ccc(C(=O)N(CC)CC)cc2)c2cccc(OC)c2)C[C@@H]1C,-0.955
12,CCCN(CCC)CCc1c[nH]c2ccc(C(N)=O)cc12,4.84
13,CCCn1c(=O)c2[nH]c(C3CCCC3)nc2n(CCCOC(=O)c2ccc(S(=O)(=O)F)cc2)c1=O,-7.3
